Sm TGR inh: S. mansoni TGR enzyme inhibition; AID 485364; Potency, µM (series often up to 114 µM), without a hit: at the highest dose activity change, negative = inhibition, usual class: inhibitors; purified TGR, DTNB reduction, TNB absorbance 405 nm; hit rate 3% among 360,000; further: on the % scale 0 is the no-effect control and ±100 the full control effect; nearly all actives have a fitted effect of over 60% in size
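TGR 20 nM + NADPH 100 uM (dispensed conc.), cpd preinc 15 min RT; start with NADPH (500 uM addition) then DTNB (15 mM addition). Kinetic TNB absorbance, 405 nm filter. Four-parameter Hill fit across titration.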
Pf growth 48h: P. falciparum growth inhibition at 48 hours (one generation); P. falciparum luciferase growth in erythrocytes, 48 h; Potency, µM (series often up to 28.7 µM), for the others: top-dose activity change, negative = inhibition, most hits filed as inhibitors; hit rate 5.9% among 310,000; AID 504832; further: on the % scale 0 is the no-effect control and ±100 the full control effect
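Parasite viability was followed by luminescence of a genomically integrated firefly luciferase. Cultures held 0.1% parasitemia at 2% hematocrit (final), incubated under 5% CO2 at 37 C.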
AMA1 RON2 block: AMA1-RON2 (P. falciparum) interaction inhibition; AlphaScreen AMA1-biotinylated RON2 peptide binding; Potency, µM (top dose mostly 58.2 µM), without a hit: at the highest dose activity change, negative = inhibition, most hits filed as inhibitors; hit rate 0.2% among 360,000;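 further: 0% = vehicle wells and -100% = peptide control; nearly all actives have a fitted effect of over 45% in size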
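AMA1 (3D7) with his tag at 25 nM final met compounds first, then biotinylated RON2 peptide at 25 nM; detection used donor plus acceptor beads, 10 µg/mL apiece, read by AlphaScreen after 30 min at room temperature.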
NS1 function inh: influenza NS1 inhibition. Potency, µM (highest dose often 46.1 µM), without a hit: at the highest dose activity, positive = more growth. AID 2326. hit rate 0.4% among 270,000; calls by dose curve; further: actives are rising curves; nearly all actives have a fitted effect of over 50% in size
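Growth recovery, yeast-based: influenza A NS1 expressed in S. cerevisiae causes slow growth, and suppressors are detected by OD600. The parent strain without NS1 is used as positive control.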
Pf growth 96h: inhibits malaria parasite growth, 96 h | P. falciparum luciferase reporter growth, 96 h | Potency, µM (titrated, usually from 28.7 µM), for inactives: at the highest dose activity change, negative = inhibition, hits mostly inhibitors | hit rate 6.9% among 320,000; further: on the % scale 0 is the no-effect control and ±100 the full control effect
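Readout is luminescence from an integrated firefly luciferase in P. falciparum. Red cells, 2% hematocrit and 0.05% parasitemia final, were cultured with compound through two parasite generations (96 hours) at 37 C, 5% CO2.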
* = called active by the depositor; ? = inconclusive; nt = no result given; [ ] = remark or other dose. An excerpt weighted towards active compounds, which were near 11% of everything screened. Unless noted, the call rests on the fitted dose curve; in most records, active means well fitted curve in the direction sought with a large enough effect; inconclusive means small, poorly fitted or top-dose-only effect, or another doubt; inactive means no such curve, though single readings can be large; an effect the other way counts as inactive or inconclusive. Potency means the concentration at half of the fitted maximal effect.

SMILES | Sm TGR inh | Pf growth 48h | AMA1 RON2 block | NS1 function inh | Pf growth 96h
CCN(CC)CCNC(=O)c1ccc(NC(=O)c2ccc(Cl)c(S(=O)(=O)N3CCCCCC3)c2)cc1 | 6.1% | 1.65µM* | -18.8% | 4.5% | -57.6%
CCN1CCCC1CN(Cc1cc2ccc(C)cc2[nH]c1=O)C(=S)Nc1ccc(OC)cc1 (centres undefined) | -23.8% | 18.2% | -8.2% | 2.3% | 23.3%
Cc1ccc(NC(=O)c2cc(S(=O)(=O)N(C)C)ccc2N2CCCC2)cc1S(=O)(=O)N(C)C | -4.2% | ? | 29.4% | nt | 10.4µM*
COC(=O)c1nc(NC(=O)C(C)C)n[nH]1 | 17.8µM* | ? | -6.0% | -0.8% | 5.86µM*
C=CCN(c1ccccc1OC)S(=O)(=O)c1ccc(Cl)c(C(=O)Nc2ccc(N3CCOCC3)cc2)c1 | -12.4% | 5.86µM* | -29.4% | nt | 4.15µM*
O=C(NCC(c1cccs1)N1CCOCC1)C1CCN(S(=O)(=O)c2cccc(C(F)(F)F)c2)CC1 (centres undefined) | 4.5% | ? | -15.2% | nt | 10.4µM*
CCOC(=O)C1CCCN(C(=O)c2ccc(CNS(=O)(=O)c3ccc(C)cc3)cc2)C1 (centres undefined) | -0.3% | ? | -15.4% | nt | -7.6%
C=CCC1(CC=C)CCCN1C(=O)c1cc(COc2ccccc2SC)on1 | 5.5% | 14.7µM* | -3.6% | -30.2% | -12.1%
Cc1ccc(Cl)cc1N1CCN(C(=O)C2CCN(c3nnc(-n4cccc4)s3)CC2)CC1 | 0.7% | 13.1µM* | 32.3% | -64.4% | ?
Cc1cccc(NC(=O)CSc2nnc(CNC(=O)c3ccco3)n2C)c1 | 1.7% | -1.0% | 13.5% | 1.3% | -3.8%
CN(CC(=O)Nc1ccc(N2CCOCC2)cc1)Cc1c(O)ccc2ccccc12 | 0.398µM* | 5.3% | 5.8% | nt | 13.4%
C=CCOC(=O)C1=C[C@H](c2coc3ccccc3c2=O)[C@@H](CCCO)[C@H](OCC)O1 | 3.3% | -34.6% | -7.9% | 0.3% | -17.3%
Cc1ccc(C(=O)c2oc3ccccc3c2NC(=O)COc2ccccc2C)cc1 | 17.7% | nt | nt | nt | nt
CN(CC(=O)N1CCN(Cc2ccccc2)CC1)S(=O)(=O)c1ccc(F)cc1 | -25.1% | 3.6% | 4.4% | -11.6% | 11.7µM*
Cc1cc(C)c(OCC(=O)OCC(=O)NC2CCC(C)CC2)c(C)c1 (centres undefined) | 6.7% | 17.2% | 14.4% | nt | 31.7%
COC(=O)C1C2CCCCC1C(=O)O2 (centres undefined) | nt | nt | -9.2% | nt | nt
CCN(CC)C(=O)C(C)N(C#N)c1nc(Cl)nc(N(C)C)n1 (centres undefined) | 0.2% | -16.1% | 3.5% | 5.8% | 25.3%
COc1ccc(C2=C(CN(C)C)C(c3ccccc3)c3ccccc3O2)cc1 (centres undefined) | -1.6% | 4.65µM* | ? | -19.2% | 2.62µM*
COc1ccc(/C=N/NC(=O)c2cc(C(C)(C)C)[nH]n2)cc1COc1ccc(F)cc1F | 1.6% | ? | -1.6% | nt | 13.1µM*
Cc1nc(SCC(=O)Nc2cc(S(=O)(=O)N3CCOCC3)ccc2Cl)nc(C)c1C | -0.5% | ? | 14.6% | nt | 14.7µM*
O=C1OC(c2ccccc2)=NC12CC2c1ccc(Cl)cc1 (centres undefined) | 14.1µM* | 26.5% | 36.9% | -55.6% | 13.9%
CCN(C(=O)COC(=O)Cn1c(C)csc1=O)c1c(N)n(Cc2ccccc2)c(=O)[nH]c1=O | -1.4% | 4.3% | -19.0% | nt | 2.1%
O=C(CSc1nc2cc(Cl)c(Cl)cc2[nH]1)c1ccc2c(c1)OCO2 | 6.1% | 4.15µM* | 84.5% | 6.0% | 4.65µM*
COc1ccc(-n2c(COc3cccc4ccccc34)nnc2SCC#N)cc1 | -6.5% | 13.1µM* | -5.7% | 11.4% | -12.5%
Cc1ccc(NC(=O)/C=C/c2ccc([N+](=O)[O-])s2)cc1 | -4.9% | ? | -15.1% | -13.6% | ?
SMILES | Sm TGR inh | Pf growth 48h | AMA1 RON2 block | NS1 function inh | Pf growth 96h
CC(=O)OCC(=O)[C@@]12OC3(CCCC3)OC1CC1C3CCC4=CC(=O)C=C[C@@]4(C)[C@]3(F)C(O)C[C@]12C (some centres undefined) | nt | 15.1µM* | nt | nt | 9.53µM*
COc1cccc(C(C(=O)NC2CCCC2)N2CCN(c3cc(C)ccc3C)CC2)c1OC (centres undefined) | nt | nt | -5.1% | nt | nt
Cc1ccc(CCNC(=O)C23CN(Cc4ccccc4)CC2C(c2cccc([N+](=O)[O-])c2)=NO3)cc1 (centres undefined) | -8.6% | 2.94µM* | -18.2% | 12.3% | ?
O=C(NC1(O)C(=O)c2ccccc2C1=O)c1ccccc1 | -12.9% | -6.1% | 0.8% | 5.2% | -20.0%
Cc1ccccc1NC(=O)c1sc2nc3c(cc2c1N)CN(Cc1ccccc1)CC3 | 79.4µM* | nt | nt | nt | nt
S=c1[nH]cc2cnccn12 | nt | nt | 108.4% | nt | nt
CCOC(=O)c1ccccc1NC(=S)N1CCCCC1 | -4.8% | 0.0% | -10.2% | -0.5% | 9.28µM*
C#CCOCCOCCOCCNc1nc(N2CCN(C(=O)CCCCCCCCCCNC(=O)[C@@H](CCC(=O)O)n3cc(CCCCCN)nn3)CC2)nc(N2CCN(C(=O)CCCCCCCCCCNC(=O)[C@H](CCCCN)n3cc(C[C@@H](C)CC)nn3)CC2)n1 | -27.5% | 5.86µM* | ? | nt | ?
Cc1ccc(S(=O)(=O)N2CCOCC2)cc1NC(=O)COC(=O)C1COc2ccccc2O1 (centres undefined) | 4.3% | -6.3% | 0.2% | -2.9% | 0.0%
Cc1ccc2oc(=O)c3cc(C(=O)NCCN4CCc5ccccc5C4)sc3c2c1 | 1.6% | 4.65µM* | -3.1% | 14.9% | ?
O=C(CSc1nc2nc3c(cc2c(=O)n1-c1ccccc1)CCCC3)Nc1cccc2ccccc12 | 5.8% | 5.86µM* | 12.3% | 23.9% | 5.86µM*
N#Cc1ccccc1Cn1c(=O)n(Cc2ccc(C(=O)NCc3ccco3)cc2)c(=O)c2ccccc21 | -2.8% | 2.94µM* | 29.4% | 10.7% | 81.0%
CN1C(=O)C(O)(CC(=O)/C=C/c2ccco2)c2ccccc21 (centres undefined) | nt | -4.2% | 8.0% | 2.9% | 37.5%
O=C(COCc1cc(-c2ccco2)on1)Nc1cccc(Cl)c1Cl | -12.8% | nt | nt | nt | nt
COC(=O)c1c(SCC(=O)Nc2ccc(C)c(C)c2)nc(=O)[nH]c1C | 0.9% | 32.6% | 0.0% | 2.5% | 18.0%
CCc1nc2c(OCc3ccc(OC(F)F)cc3)cccn2c1N(C)C(=O)c1cccs1 | nt | nt | -4.9% | nt | nt
CCOC(=O)CSc1nnc(-c2ccc(S(=O)(=O)N3CCOCC3)cc2)n1-c1ccccc1 | 4.7% | 7.38µM* | 4.7% | -10.0% | nt
O=C(Nc1ccccc1C(=O)O)c1cccc(S(=O)(=O)Nc2ccc(Br)cc2)c1 | 25.3% | 46.6% | -0.5% | 16.7% | 62.2%
COc1ccc(OC)c(C(c2nnnn2CCc2ccccc2)N2CCN(c3ccccc3)CC2)c1 (centres undefined) | -1.1% | 9.28µM* | ? | -1.0% | nt
Cc1ccc(C(C(=O)NC2CCCC2)N(C(=O)c2csnn2)C2CC2)cc1 (centres undefined) | -1.5% | -20.9% | 3.2% | 9.5% | 28.7%
Cc1ccc(S(=O)(=O)c2nc(-c3cccs3)oc2SCC(=O)Nc2cc(C)cc(C)c2)cc1 | -11.4% | nt | nt | nt | nt
